“And” between values parts separate entries of the source, which are not always exact repeats. Equal entries are not always repeated. About 83,000 compounds went through this panel and 20% of them were active in at least one assay; those are over-represented in the sample as a whole.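 48-hour exposure, single concentration, 96-well plates; percent growth endpoint where 0 means no net growth. Active: below 10.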 The source made the active and inactive calls.
Tests used:
Assay in all cases: NCI-60 one-dose screen, 48 h (100 = growth as untreated, 0 = no growth, -100 = all killed)
Conditions in all cases: 10 µM unless noted
[1] = system: DU-145 prostate
[2] = system: K-562 leukemia
[3] = system: MALME-3M melanoma
[4] = system: MDA-MB-231 breast
[5] = system: RXF 393 renal
[6] = system: SF-268 CNS
[7] = system: SF-295 CNS
[8] = system: SF-539 CNS
[9] = system: UACC-257 melanoma
[10] = system: M14 melanoma
[11] = system: HCT-15 colon
[12] = system: HT29 colon
[13] = system: SNB-75 CNS
[14] = system: SNB-19 CNS
[15] = system: U251 CNS
[16] = system: PC-3 prostate
[17] = system: SK-MEL-5 melanoma
[18] = system: UACC-62 melanoma
[19] = system: LOX IMVI melanoma
[20] = system: SK-MEL-28 melanoma

SMILES | growth [1] | growth [2] | growth [3] | growth [4] | growth [5] | growth [6] | growth [7] | growth [8] | growth [9] | growth [10] | growth [11] | growth [12] | growth [13] | growth [14] | growth [15] | growth [16] | growth [17] | growth [18] | growth [19] | growth [20]
CCCCCCCCCCCCCCCc1cc(O)ccc1N | 96.6% (inactive) and 107% (inactive) | 55.8% (inactive) | 106% (inactive) and 78.2% (inactive) | 59.4% (inactive) and 71.5% (inactive) | 94.7% (inactive) | 77% (inactive) and 36.7% (inactive) | 41.3% (inactive) and 49.7% (inactive) | -40.5% (active) and -83.9% (active) | 87.4% (inactive) and 71.4% (inactive) | 101% (inactive) and 105% (inactive) | 89.4% (inactive) and 75.6% (inactive) | 105% (inactive) and 107% (inactive) | 63.5% (inactive) and 30.1% (inactive) | 96.8% (inactive) and 118% (inactive) | 68.1% (inactive) and 81.1% (inactive) | 34.6% (inactive) and 22.2% (inactive) | 100% (inactive) and 78.6% (inactive) | 84.3% (inactive) | 34.5% (inactive) and -35.1% (active) | 106% (inactive) and 103% (inactive)
Cc1cc(O)c2c(c1)C(=O)c1cc(O)cc(O)c1C2=O | 87.2% (inactive) and 104% (inactive) | 75.9% (inactive) and 87.9% (inactive) | 54.4% (inactive) and 94.1% (inactive) | 78.7% (inactive) and 87.3% (inactive) | 90.7% (inactive) and 107% (inactive) | 89.8% (inactive) and 97.6% (inactive) | 82.8% (inactive) and 94.9% (inactive) | 93.1% (inactive) and 86% (inactive) | 84.8% (inactive) and 92.2% (inactive) | 110% (inactive) and 93.6% (inactive) | 98.9% (inactive) and 92.2% (inactive) | 105% (inactive) and 99.6% (inactive) | 88% (inactive) and 86.7% (inactive) | 82.5% (inactive) and 94.2% (inactive) | 92.1% (inactive) and 88.1% (inactive) | 67% (inactive) and 77.9% (inactive) | 48.9% (inactive) and 59.9% (inactive) | 60.7% (inactive) and 83.6% (inactive) | 84.6% (inactive) and 86.5% (inactive) | 87.7% (inactive)
O=c1c2ccccc2nc2n1Cc1nc3ccccc3c(=O)n1C2 | 96.4% (inactive) and 102% (inactive) | 107% (inactive) and 62.5% (inactive) | 80.1% (inactive) and 108% (inactive) | 99.2% (inactive) and 105% (inactive) | 107% (inactive) and 108% (inactive) | 87.5% (inactive) and 103% (inactive) | 105% (inactive) and 112% (inactive) | 99% (inactive) and 102% (inactive) | 98.3% (inactive) and 112% (inactive) | 89.3% (inactive) and 94.1% (inactive) | 90.9% (inactive) and 108% (inactive) | 111% (inactive) and 103% (inactive) | 86.6% (inactive) and 105% (inactive) | 102% (inactive) and 91.9% (inactive) | 105% (inactive) and 108% (inactive) | 98.6% (inactive) and 107% (inactive) | 95.3% (inactive) and 107% (inactive) | 95.6% (inactive) and 98.9% (inactive) | 96.1% (inactive) and 97.6% (inactive) | 97.8% (inactive) and 101% (inactive)
CC(=O)c1ccc2c(c1)N(CCCN1CCN(CCO)CC1)c1ccccc1S2 | 104% (inactive) and 53.3% (inactive) | 95.3% (inactive) and -16.7% (active) | 86.5% (inactive) and -80% (active) | 91% (inactive) and -12.3% (active) | 32.6% (inactive) and -8.21% (active) | 98.3% (inactive) and 37.5% (inactive) | 100% (inactive) and -53% (active) | 89% (inactive) and 14.7% (inactive) | 30.4% (inactive) and -66.5% (active) | 94.8% (inactive) and -87.4% (active) | 38.2% (inactive) and -17.3% (active) | 69.1% (inactive) and -22.6% (active) | 67% (inactive) and -12.1% (active) | 114% (inactive) and 46.4% (inactive) | 85.7% (inactive) and 20.6% (inactive) | 69.7% (inactive) and 24.2% (inactive) | 88.9% (inactive) and -99.1% (active) | 95.8% (inactive) and -58.7% (active) | 80.1% (inactive) and -85.2% (active) | 77.9% (inactive) and -91.7% (active)
